High-throughput results as filed in PubChem BioAssay.
Pf growth 96h: P. falciparum growth inhibition at 96 hour, primary screen for plastid delayed-death inhibitors; P. falciparum luciferase reporter growth, 96 h; Potency, µM (doses to about 28.7 µM), usual class: inhibitors; 320,000 compounds, 6.9% hits
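P. falciparum expressing integrated firefly luciferase grown in erythrocytes (2% hematocrit, 0.05% parasitemia final) with compounds for 96 hours at 37 C, 5% CO2. Growth inhibition read as loss of luminescence after adding luciferase detection reagent.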
Cycloheximide cs: counter-screen for Shiga toxin inhibitors: cycloheximide protein synthesis inhibition | max response, % | cell reporter, cycloheximide protein synthesis inhibition counterscreen | 300,000 compounds, 12% hits; in the data active = max response mostly above about 13%, no sharp cut-off; inactive = mostly below about 14%; note: read at 38.3 µM for the half of the compounds with a filed dose
Pf growth 48h: P. falciparum growth inhibition at 48 hours (one generation); 310,000 compounds, 5.9% hits; Potency, µM (highest dose often 28.7 µM), hits mostly inhibitors; P. falciparum luciferase growth in erythrocytes, 48 h
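Read-out is firefly luciferase luminescence from an integrated reporter in P. falciparum, so falling signal marks reduced parasite growth. Infected erythrocytes were at 2% hematocrit and 0.1% parasitemia (final) in Albumax-supplemented RPMI 1640.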
Shiga inhibitor: inhibitors of Shiga toxin in Vero cells. 290,000 compounds, 9.2% hits. inhibition, % at 38.7 µM. AID 2315. Vero cells, Shiga toxin protein synthesis inhibition reporter; in the data active = inhibition mostly above about 28%, no sharp cut-off; inactive = mostly below about 43%
NS1 function inh: inhibitors of influenza NS1 protein function; 270,000 compounds, 0.4% hits; Potency, µM (highest dose often 46.1 µM); calls by dose curve; note: actives are rising curves; nearly all actives have a fitted effect of over 50% in size
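OD600 was taken as the measure of yeast growth restored by compound in an NS1-expressing S. cerevisiae strain. Cells had been washed out of glucose medium and diluted 1:100 into galactose -URA medium, pH 6.0.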
A number is an active result; . = inactive; ? = inconclusive; / = not tested or not shown; [ ] = remark or other dose. Compounds with a hit are over-represented: about 21% of the library has one in this group of screens. Unless noted, calls come from the whole dose curve; as a rule, active = well fitted inhibition curve with a large enough effect; inconclusive = small, poorly fitted or top-dose-only effect, or another doubt; inactive = no such curve, though single readings can be large or run the other way.

SMILES	Pf growth 96h	Cycloheximide cs	Pf growth 48h	Shiga inhibitor	NS1 function inh
Cc1ccc2nc(-c3cccc(N)c3)oc2c1	/	.	.	.	.
CCC(=O)Nc1ccc(S(=O)(=O)Nc2c(C)nc3nc[nH]n3c2=O)cc1	10µM	.	.	.	.
Cc1cc(C)nc(SCC(=O)Nc2ccc(S(=O)(=O)Nc3ncccn3)cc2)n1	.	35	?	75	.
COc1ccc(C(c2c(NC(=O)c3ccco3)sc(C)c2C)N2CCOCC2)cc1 (stereo not given)	.	/	?	/	/
O=C(Nc1ccc(S(=O)(=O)Nc2ncccn2)cc1)c1cccnc1	.	59	.	114	.
CSCC[C@H](NC(=O)[C@H](CC(C)C)NC(=O)CNC(=O)[C@H](Cc1ccccc1)NC(=O)[C@H](Cc1ccccc1)NC(=O)[C@H](CCC(N)=O)NC(=O)[C@H](CCC(N)=O)NC(=O)[C@@H]1CCCN1C(=O)[C@H](CCCCN)NC(=O)[C@@H]1CCCN1C(=O)[C@@H](N)CCCN=C(N)N)C(N)=O	/	.	/	.	/
CC(Oc1ccccc1)C(=O)N1CCC2(CC1)CC(=O)c1ccccc1O2 (stereo not given)	?	/	.	/	/
CC(=O)Nc1ccc(-c2csc(NC(=O)c3ccc(C)o3)n2)cc1	9.3µM	.	/	.	.
CCN1CCN(C(c2cccnc2)c2c(NC(=O)c3ccco3)sc(C)c2C)CC1 (stereo not given)	4.7µM	/	4.1µM	/	/
Cc1cc(Cl)ccc1NC(=S)NCc1ccccc1Cl	.	.	?	.	.
C=CCC1(CC=C)CCCN1C(=O)C1CCC(=O)N(CCc2ccccc2)C1 (stereo not given)	?	77	?	102	.
CSc1nnc(CSc2cc(C)nc(N(C)C)n2)o1	.	.	.	.	.
Cc1ccc(C(=O)Nc2nc(-c3ccccn3)cs2)o1	2.3µM	23	4.1µM	48	.
Cc1cnc(NC(=O)CC2OC(=O)c3ccccc32)s1 (stereo not given)	.	/	.	/	/
CC[C@H](C)[C@H](NC(=O)[C@H](Cc1ccc(O)cc1)NC(=O)[C@H](Cc1cnc[nH]1)NC(=O)[C@H](CCCNC(=N)N)NC(=O)[C@H](CC(C)C)NC(=O)[C@H](C)NC(=O)[C@H](CO)NC(=O)[C@H](Cc1ccc(O)cc1)NC(=O)[C@H](Cc1ccc(O)cc1)NC(=O)[C@H](CCCNC(=N)N)NC(=O)[C@H](C)NC(=O)[C@H](CC(C)C)NC(=O)[C@H](CC(=O)O)NC(=O)[C@H](CCC(=O)O)NC(=O)[C@H](C)NC(=O)[C@@H]1CCCN1C(=O)[C@H](C)NC(=O)[C@H](CC(=O)O)NC(=O)[C@H](CCC(=O)O)NC(=O)CNC(=O)[C@@H]1CCCN1C(=O)[C@H](CC(N)=O)NC(=O)[C@H](CC(=O)O)NC(=O)[C@@H]1CCCN1C(=O)[C@H](CCCCN)NC(=O)[C@@H](N)CO)C(=O)N[C@@H](CC(N)=O)C(=O)N[C@@H](CC(C)C)C(=O)N[C@H](C(=O)N[C@H](C(=O)N[C@@H](CCCNC(=N)N)C(=O)N[C@@H](CCC(N)=O)C(=O)N[C@@H](CCCNC(=N)N)C(=O)N[C@@H](Cc1ccc(O)cc1)C(N)=O)[C@@H](C)O)[C@@H](C)CC	/	.	/	.	/
COc1cccc(-n2c(/C=C/c3ccc(O)c(O)c3)nc3ccccc3c2=O)c1	9.3µM	.	?	.	.
CC(C)(C)n1nnnc1C(c1cccnc1)N1CCN(C(=O)c2ccco2)CC1 (stereo not given)	?	.	.	.	.
COc1ccc(NC(=O)c2cc3c(s2)CCC(C)C3)cc1S(=O)(=O)N1CCOCC1 (stereo not given)	7.4µM	.	?	.	?
CCc1cc(C(=O)Nc2nc(-c3ccccn3)cs2)sc1C	?	/	4.1µM	/	/
CCNS(=O)(=O)c1ccc(NC(=O)c2cccnc2)cc1	/	.	.	.	.
COCCN1CCN(C(=O)C2CCC(=O)N(Cc3ccccc3OC)C2)CC1 (stereo not given)	?	.	.	.	.
Cc1sc(NC(=O)c2ccco2)c(C(c2cccnc2)N2CCC(C)CC2)c1C (stereo not given)	/	.	1.9µM	.	.
COc1ccc(NC(=O)CNc2cc(C)ccc2C)cc1S(=O)(=O)N1CCOCC1	15µM	/	?	/	/
COc1ccc(-n2c(/C=C/c3ccc(O)c(OC)c3)nc3ccccc3c2=O)cc1	.	.	?	.	.
COc1ccccc1CNC(=O)c1cc(-c2ccncc2)nc2c(Cl)cccc12	.	.	?	.	.
SMILES	Pf growth 96h	Cycloheximide cs	Pf growth 48h	Shiga inhibitor	NS1 function inh
Cc1cc(C)c2oc(-c3cccc(N)c3)nc2c1	.	52	.	106	.
COc1ccc(CCN2CC(C(=O)N3CCC(OC)CC3)CCC2=O)cc1 (stereo not given)	.	.	.	.	.
Cc1cc(C)nc(NS(=O)(=O)c2ccc(NC(=O)CN3C(=O)c4ccccc4C3=O)cc2)n1	/	.	.	.	.
COc1cc(NC(=S)NCCc2ccc(S(N)(=O)=O)cc2)c(OC)cc1Cl	?	.	.[5.75 µM]	.	.
Cc1ccc(-n2c(/C=C/c3ccc4c(c3)OCO4)nc3ccccc3c2=O)cc1	?	.	?	.	.
C=CCC1(CC=C)CCCN1C(=O)C1CCC(=O)N(CCc2ccc(OC)cc2)C1 (stereo not given)	?	53	?	78	.
CCC(=O)Nc1ccc(S(=O)(=O)Nc2ncccn2)cc1	9.3µM	.	/	.	.
Cn1c(N)c(C(=O)COC(=O)CNS(=O)(=O)c2ccc(Cl)c(Cl)c2)c(=O)n(C)c1=O	.	.	.	.	.
COc1ccc(NC(=O)C2CCC(C(C)(C)C)CC2)cc1S(=O)(=O)N1CCOCC1 (stereo not given)	13µM	/	?	/	/
CCc1ccc(S(=O)(=O)Nc2c(C)nc3nc[nH]n3c2=O)cc1	.	.	.	.	.
Cc1ccc(C(=O)Nc2nc(-c3ccc([N+](=O)[O-])cc3)cs2)o1	?	.	.	.	.
CCN1CCN(C(c2ccccn2)c2c(NC(=O)c3ccccc3)sc(C)c2C)CC1 (stereo not given)	13µM	.	?	.	.
O=C(Nc1nc(-c2ccccn2)cs1)c1ccc([N+](=O)[O-])o1	2.3µM	.	2.9µM	.	.
CC(=O)Nc1ccc(C(=O)Nc2nc(-c3ccccn3)cs2)cc1	?	.	?	.	.
CCn1c(SCC(=O)N(C)C2CCS(=O)(=O)C2)nnc1-c1ccccc1 (stereo not given)	.[5.75 µM]	.	.	.	/
Cc1cc(C)nc(NS(=O)(=O)c2ccc(NC(=O)Cn3c(=O)oc4ccccc43)cc2)n1	6.6µM	.	/	.	.
Cc1cccc(NS(=O)(=O)c2ccc(C(=O)NCC(c3ccco3)N3CCCCC3)cc2)c1C (stereo not given)	?	/	.	/	/
COc1ccc(-n2c(/C=C/c3ccc4c(c3)OCO4)nc3ccccc3c2=O)cc1	9.3µM	.	?	.	.
COCCN1CCN(C(=O)C2CCC(=O)N(CCc3ccccc3)C2)CC1 (stereo not given)	9.3µM	.	.	.	.
CC(=O)Nc1ccc(S(=O)(=O)Nc2ncccn2)cc1	.	.	.	.	.
